TIM10 inh – TIM10 yeast growth inhibition. S. cerevisiae TIM10 strain growth, BacTiter-Glo luminescence, 24 h. inhibition, % at 10 µM. 330,000 compounds, 1.4% hits;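 active = inhibition of 40% or more at the single tested concentration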;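 also: wild-type TIM10 isogenic control strain grown at permissive 25 °C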
PfHsp90 set2 – growth inhibition of yeast expressing Plasmodium Hsp90; 310,000 compounds, 0.32% hits; AID 504621; S. cerevisiae expressing PfHsp90, BacTiter-Glo ATP, 48 h; yeast lacking PDR1 and PDR3 efflux regulators; inhibition, % at 9.4 µM;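 active = every replicate shows inhibition above about 80%, whatever the replicate mean, limit read from the data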
tim23-1 inh – tim23-1 yeast growth inhibition; S. cerevisiae tim23-1 growth, BacTiter-Glo luminescence, 24 h; inhibition, % at 20 µM; 330,000 compounds, 1.3% hits; AID 463212;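 active = growth inhibition of the mutant yeast at or above 50%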;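 also: temperature-sensitive mutant grown at 25 °C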
EBI2 block – EBI2 (human) antagonism; P32249; EBI2 beta-arrestin recruitment, luminescence, 7a,25-OHC stimulated; inhibition, % at 5 µM; 360,000 compounds, 0.81% hits; in the data active = inhibition above about 38%;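 also: enzyme fragment complementation signal reports receptor beta-arrestin coupling in cells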
Target sequence (P32249 whole entry, looked up, the tested form may be a part): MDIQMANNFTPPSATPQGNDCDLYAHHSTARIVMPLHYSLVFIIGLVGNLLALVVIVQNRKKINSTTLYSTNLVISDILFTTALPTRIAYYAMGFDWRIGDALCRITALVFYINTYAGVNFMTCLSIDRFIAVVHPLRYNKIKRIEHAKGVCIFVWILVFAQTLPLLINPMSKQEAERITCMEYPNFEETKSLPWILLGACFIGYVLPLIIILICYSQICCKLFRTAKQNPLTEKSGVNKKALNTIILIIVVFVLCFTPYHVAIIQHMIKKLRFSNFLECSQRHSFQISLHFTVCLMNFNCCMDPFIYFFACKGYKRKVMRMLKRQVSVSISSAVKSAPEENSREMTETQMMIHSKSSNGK
tim10-1 inh – tim10-1 yeast growth inhibition | 330,000 compounds, 2.2% hits | S. cerevisiae tim10-1 ts strain growth, BacTiter-Glo, 24 h | inhibition, % at 20 µM;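 active = inhibition of at least 40%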;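 also: mutant grown at 25 °C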
SKKanGAS inh – SKKanGAS growth inhibition | S. pyogenes SKKanGAS, kanamycin growth, BacTiter-Glo, 6 h | inhibition, % at 7.5 µM | 300,000 compounds, 1.3% hits;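 active = mean replicate score, as percent of positive control median, at least 50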;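 also: strain carries kanamycin resistance gene driven by streptokinase promoter and grows in 40 µg/ml kanamycin; loss of luminescence reflects streptokinase promoter inhibition or plain growth inhibition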
tim10-1 conf – tim10-1 yeast growth inhibition, confirmed | inhibition, % at 20 µM | S. cerevisiae tim10-1 ts strain growth, BacTiter-Glo, 24 h | 7,400 compounds, 56% hits | shares compounds with tim10-1 inh;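 active = inhibition of yeast growth at or above a set limit in either of two repeat tests at 20 µM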;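 also: tim10-1 mutant grown at permissive 25 °C to find synthetic lethal compounds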
Numbers stand for hits; - = inactive; . = no result given. A selection: hits, their analogues and other compounds. The true share with any hit is near 4.7%.

SMILES | TIM10 inh | PfHsp90 set2 | tim23-1 inh | EBI2 block | tim10-1 inh | SKKanGAS inh | tim10-1 conf
O=C(Nc1ccnn1C1CCN(Cc2cccc(F)c2F)CC1)C1CCCC1 | - | - | - | - | - | - | .
CC(C)NS(=O)(=O)c1ccc(OCC(=O)N2CCN(c3ccccc3)CC2)cc1 | - | - | - | - | - | - | .
COc1ccc(Nc2nc(-c3cccs3)nc3ccccc23)cc1S(=O)(=O)N1CCOCC1 | - | - | - | - | - | - | .
Cc1ccccc1C(=O)Nc1cccc(C(=O)N/N=C/c2cc(Cl)cc([N+](=O)[O-])c2O)c1 | - | - | - | - | 41 | - | -
CC(=NNC(=S)N1CCN(c2ccccn2)CC1)c1ccccn1 | . | - | . | - | . | . | .
CSc1cccc(NC(=O)c2ccc(NC3=NC4CS(=O)(=O)CC4S3)cc2)c1 (centres undefined) | - | - | - | - | - | - | .
COc1cc(C(=O)Oc2c(CN3CCOCC3)cc(Cl)c3cccnc23)cc(OC)c1OC | - | - | - | - | - | - | .
O=C(CSc1nnc(-c2ccccc2)n1-c1ccccc1)c1cccs1 | - | . | - | - | 46 | - | -
CC1CCCCN1C(=O)/C(=C\c1ccccc1)c1ccccc1 (centres undefined) | - | - | - | - | 42 | - | 31
Cc1ccccc1N1C(=O)c2cccc([N+](=O)[O-])c2C1=O | . | - | . | - | . | . | .
CCC1=NN2C(=N)/C(=C\c3cccn3-c3c(C)cccc3C)C(=O)N=C2S1 | - | - | - | - | - | - | .
O=[N+]([O-])c1ccc(OC(F)F)c(/C=N/n2cnnc2)c1 | - | - | - | - | - | - | .
COc1cccc(/C=N/n2c(N)c(S(=O)(=O)c3cccs3)c3nc4ccccc4nc32)c1OC | - | - | - | - | - | - | .
CCOc1ccccc1/C=N/NC(=O)c1nnn(-c2nonc2N)c1CN1CCCCCC1 | - | - | - | - | - | - | .
O=C(O)CCCc1ccc2ccc3cccc4ccc1c2c34 | - | - | - | - | 43 | - | -
OC(c1ccccc1)(c1nc(-c2ccccc2)cs1)C(F)(F)F (centres undefined) | . | . | . | - | . | . | .
Cc1ccccc1-c1nc(CS(=O)CC(=O)NCCc2ccc(Cl)cc2)c(C)o1 (centres undefined) | - | - | - | - | 44 | - | -
Cc1cc(-c2ccc(C(C)C)c(S(=O)(=O)N3CCC(C)CC3)c2)on1 | - | - | - | - | - | - | .
C/C(=N\NC(=S)NCc1ccccc1)c1ccc(Cl)s1 | - | - | - | - | 41.3 | - | 32.5
N/C(=N\OC(=O)c1cccs1)c1cccc([N+](=O)[O-])c1 | - | - | - | - | 47 | - | 39
COc1ccccc1NC(=O)c1cc(S(=O)(=O)NC2CCCC2)ccc1F | - | - | - | - | 48 | - | -
CCOC(=O)COc1ccc(/C=C/[N+](=O)[O-])c(OCC(=O)OCC)c1 | - | - | - | - | 42.1 | - | 49.5
CCOC(=O)C1Nc2ccc(C(F)(F)F)cc2C2c3ccccc3CC12 (centres undefined) | - | - | - | - | 57 | - | 53
CC(=O)NN1C(=O)/C(=C/c2ccc(C(C)C)cc2)SC1=S | - | - | - | - | 42 | - | 39
Cc1ccc(SCCNC(=O)c2cccc([N+](=O)[O-])c2C)cc1 | - | - | - | - | - | - | .
SMILES | TIM10 inh | PfHsp90 set2 | tim23-1 inh | EBI2 block | tim10-1 inh | SKKanGAS inh | tim10-1 conf
CC1=C/C(=C(/c2cc(C)c(O)c(Br)c2)c2ccccc2S(=O)(=O)O)C=C(Br)C1=O | - | - | - | - | 54 | - | 44
COc1cccc(/C=C2\N=C(C3CCCCC3)OC2=O)c1OC | - | . | - | - | 47.4 | - | 33.2
CC1CN2C(c3ccc([N+](=O)[O-])cc3)=CSC2=N1 (centres undefined) | - | - | - | - | - | - | .
N/C(=N\N=C/c1ccc(F)cc1)N/N=C\c1ccc(F)cc1 | - | - | - | - | 44.0 | - | -
O=C(c1csc2c1CCCC2)N1CCN(c2cccc(C(F)(F)F)c2)CC1 | - | . | - | - | 56 | - | 33
O=C(O)CCCNC(=O)Cc1ccccc1 | - | - | - | - | - | - | .
CCOc1ccc(N2CC(C(=O)N3CCCc4ccccc43)CC2=O)cc1 (centres undefined) | - | - | - | - | 41 | - | -
CN1CCN(S(=O)(=O)c2ccc(Br)c3nsnc23)CC1 | - | . | - | - | 46.1 | - | -
CC(C)C(=O)Nc1ccc(-c2nc3ccccc3c(=O)o2)cc1 | - | - | - | - | 56 | - | 41
CCCCC(=O)Nc1nc2ccc(C(=O)OC)cc2s1 | - | - | - | - | 46.2 | - | -
COc1cccc(N=C2SC(CC(=O)Nc3ccccc3)C(=O)N2Cc2ccccn2)c1 (centres undefined) | - | - | - | - | - | - | .
CCCCC(=O)N1C(C)CCC1C (centres undefined) | . | . | . | - | . | . | .
CN(C)CC/C=C1\c2ccccc2Sc2ccc(Cl)cc21 | - | - | - | - | - | - | .
CCOC(=O)c1c(C)[nH]c(C)c1C(=O)COC(=O)c1cc2ccccc2cc1OC | - | - | - | - | - | - | .
O=C(c1cccc(COc2ccc(Cl)cc2Cl)c1)N1CCN(c2ccccn2)CC1 | - | - | - | - | 42 | 53 | -
CCOC(=O)Cc1csc2nc3sc(C)c(C)c3c(=O)n12 | - | - | - | - | 43 | - | -
O=S(=O)(Nc1nc(-c2sccc2Cl)cs1)c1cc(Cl)ccc1Cl | - | - | - | - | 43 | 85 | -
O=c1oc2ccccc2c(O)c1/C=N/c1ncccn1 | - | - | - | - | - | - | .
CC(Oc1cccc(Cl)c1)C(=O)N(C)CC(=O)Nc1ccc(N2CCOCC2)cc1 (centres undefined) | - | . | - | - | - | - | .
CCN(CC)CCCN(C(=O)c1ccco1)c1nc(-c2ccc(C)cc2)cs1 | - | - | - | - | - | - | .
COc1cccc(C(=O)N2CCC2(C)C(=O)O)c1 (centres undefined) | . | . | . | - | . | . | .
N/C(=N\OC(=O)CCCOc1ccccc1)c1ccc([N+](=O)[O-])cc1 | - | - | - | - | 54.8 | - | 41.8
COc1cc(/C=C/c2ccc3cccc(OC)c3n2)c(O)c([N+](=O)[O-])c1 | - | - | - | - | - | - | .
COc1ccc(-c2nc3scc(-c4ccc(OC)c(OC)c4)c3c(=O)o2)cc1 | - | - | - | - | - | - | .
CCc1ccc(CNC(=O)CCCn2c(=O)c3cccn3c3cccnc32)cc1 | - | - | - | - | 46 | - | -
CC(=O)c1sc(N/N=C2\CC3CCC2(C)C3(C)C)nc1C (centres undefined) | - | - | - | - | 43.1 | - | -
COc1ccc(OCCC(=O)OCC(=O)NC2CCCCCCC2)cc1 | - | - | - | - | 43 | - | 40
